# About 14,000 (4.5%) of roughly 310,000 compounds showed an effect of 50% or more. The effect is printed as a negative number. This excerpt belongs to a sample that is enriched for strong results.
# Target: human ether-à-go-go-related gene (hERG) potassium channel (human, UniProt Q12809)
# Assay: primary screen, population patch clamp on CHO cells stably expressing hERG; higher = less effect of the substance
# 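Also: peak tail current of the secondary pulse compared with the same well before compound.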
# Sequence of human ether-à-go-go-related gene (hERG) potassium channel (Q12809 whole entry, looked up): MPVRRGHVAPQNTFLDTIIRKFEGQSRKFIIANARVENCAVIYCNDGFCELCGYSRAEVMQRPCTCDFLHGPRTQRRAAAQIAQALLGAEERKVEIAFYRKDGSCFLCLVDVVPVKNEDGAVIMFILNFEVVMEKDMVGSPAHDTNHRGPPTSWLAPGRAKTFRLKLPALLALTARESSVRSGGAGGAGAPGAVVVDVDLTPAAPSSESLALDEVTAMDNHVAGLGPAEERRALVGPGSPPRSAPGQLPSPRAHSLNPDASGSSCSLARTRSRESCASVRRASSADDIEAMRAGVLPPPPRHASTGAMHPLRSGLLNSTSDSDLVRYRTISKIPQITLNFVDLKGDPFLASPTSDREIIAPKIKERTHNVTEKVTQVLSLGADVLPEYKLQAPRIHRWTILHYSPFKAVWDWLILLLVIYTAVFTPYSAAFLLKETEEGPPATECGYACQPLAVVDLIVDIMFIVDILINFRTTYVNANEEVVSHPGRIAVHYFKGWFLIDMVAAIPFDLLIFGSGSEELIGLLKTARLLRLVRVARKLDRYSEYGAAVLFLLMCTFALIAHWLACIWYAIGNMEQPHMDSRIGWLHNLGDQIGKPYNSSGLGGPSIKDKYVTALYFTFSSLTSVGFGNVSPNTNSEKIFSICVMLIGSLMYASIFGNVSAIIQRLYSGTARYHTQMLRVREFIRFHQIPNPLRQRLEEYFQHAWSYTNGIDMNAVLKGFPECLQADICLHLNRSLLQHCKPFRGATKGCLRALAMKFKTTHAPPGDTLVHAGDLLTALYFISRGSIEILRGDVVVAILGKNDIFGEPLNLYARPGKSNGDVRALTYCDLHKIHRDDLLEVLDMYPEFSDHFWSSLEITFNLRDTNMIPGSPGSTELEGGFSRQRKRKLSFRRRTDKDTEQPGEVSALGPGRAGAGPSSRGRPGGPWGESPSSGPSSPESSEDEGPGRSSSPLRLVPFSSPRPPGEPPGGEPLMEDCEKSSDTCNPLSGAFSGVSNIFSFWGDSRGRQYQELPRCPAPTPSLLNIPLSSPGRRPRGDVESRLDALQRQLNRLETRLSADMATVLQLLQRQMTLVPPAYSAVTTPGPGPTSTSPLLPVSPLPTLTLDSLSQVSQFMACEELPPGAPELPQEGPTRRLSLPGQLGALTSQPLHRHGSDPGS
row,SMILES,"hERG current change (%, negative = inhibition) at 10uM"
1,CCOc1cc2[nH]c(=O)n(Cc3ccc(C(=O)NCCCN4CCCC4=O)cc3)c(=O)c2cc1OCC,16.2%
2,CN(C)CCn1c(C(=O)Nc2ccccc2)cc2ccccc21.Cl,-58.9%
3,COc1ccc(C(=O)C2CCCN(C(=O)c3ccoc3C)C2)cc1F (centres unmarked),-6.04%
4,Cc1ccc(CSCC(=O)N2CCN(c3ccccc3)CC2)cc1,-9.06%
5,COc1ccccc1NC(=O)CSc1ccc2nnc(-c3ccccn3)n2n1,0.136%
6,O=C1NC(=O)N(c2ccccc2F)C(=O)/C1=C/c1ccc(Sc2nc3ccccc3[nH]2)o1,-4.03%
7,Cc1cccc(C(=O)NCC(=O)NC2CCN(Cc3ccccc3)CC2)c1,-7.99%
8,CN1CCN(C(=O)/C(=C\c2ccc3c(c2)OCO3)NC(=O)c2cccs2)CC1,-76.8%
9,CCn1c(SCC(=O)N2CCCCCC2)nc2ccccc2c1=O,-10.4%
10,Cc1cc(C)nc(/N=C(\N)Nc2cc([N+](=O)[O-])ccc2C)n1,-49%
11,O=C(c1cc([N+](=O)[O-])ccc1N1CCOCC1)N1CCN(c2ccccc2)CC1,-32.3%
12,CCCCc1ccc(NC(=O)NCc2cccnc2)cc1,-41.4%
13,O=C(O)Cn1c(=O)c2c3c(sc2n(Cc2ccccc2)c1=O)CCCC3,16.6%
14,Cc1ccc(C(=O)NCc2ccncc2)cc1S(=O)(=O)N1CCCCC1,-30.5%
15,c1ccc2[nH]c(CN3CCN(c4ncnc5c4oc4ccccc45)CC3)nc2c1,-73.1%
16,Cc1cccc(N(C)c2ncnc3onc(-c4ccc(F)cc4)c23)c1C,-8.28%
17,CCOC(=O)N1CCC(N2C(=O)c3ccccc3C2Nc2ccc3c(C)cc(=O)oc3c2)CC1 (centres unmarked),-63.8%
18,CCCc1cc(=O)[nH]c(SCC(=O)Nc2cc(C)on2)n1,-70.9%
19,Cc1ccc(-c2nn3c(C)nnc3c3ccccc23)cc1S(=O)(=O)NCc1ccccc1,-29.5%
20,Cc1cccc(NC(=O)c2ccc3nc(N4CCOCC4)sc3c2)c1C,-34.7%

row,SMILES,"hERG current change (%, negative = inhibition) at 10uM"
1,CCn1ccnc1[C@@H]1C[C@H]2CN(Cc3cccc(Cl)c3)C(=O)[C@]23CCCN13,-39.3%
2,Cc1c(C(=O)C(=O)N2CCN(Cc3ccc4c(c3)OCO4)CC2)c2ccccc2n1C,-8.7%
3,CN(CCOc1ccccc1)C(=O)CCc1c[nH]c2ccccc12.Cl,-0.585%
4,CC(=O)Nc1ccc2c(c1)nc(CCN1CCN(C)CC1)n2C,-2.56%
5,CN(C)S(=O)(=O)c1ccc(Cl)c(NC(=O)CN2CCCCCC2)c1,-24.6%
6,CCCCC(=O)NC1(C(F)(F)F)NC(=O)N(C)C1=O (centres unmarked),11.3%
7,O=C(CSc1nc(-c2ccc(F)cc2)cs1)N1CCOCC1,-25.4%
8,COc1cccc(C2=CC(=O)C[C@H](c3ccc(OC)c(OC)c3)C2)c1,-40%
9,C/C(=N\NC(=O)c1cccc(S(=O)(=O)N2CCOCC2)c1)c1ccc(C)cc1,-3.88%
10,COC(=O)c1ccc(NC(=O)CCc2nnc3ccc(N4CCC5(CC4)OCCO5)nn23)cc1,10.1%
11,CC(CC(=O)N(C)c1c(N)n(Cc2ccccc2)c(=O)[nH]c1=O)c1ccccc1 (centres unmarked),-23.3%
12,O=[N+]([O-])c1ccc(Cl)cc1,10.9%
13,COC(=O)C1CCN(C(=O)COC(=O)c2n[nH]c3ccccc23)CC1,10.8%
14,COc1ccccc1Nc1nc(N)nc(CN2CCCCC2)n1,-54.9%
15,COC(=O)C1=C(c2ccc(C(C)=O)cc2)C[C@@H]2CC[C@H]1N2C(=O)N1CCC(O)(c2ccc(Cl)cc2)CC1,-73.6%
16,CCc1ccc(OCC(=O)N(Cc2cccs2)C2CCS(=O)(=O)C2)cc1 (centres unmarked),-47.8%
17,COc1ccc(C[C@H]2CN3C(=NC[C@@H]3Cc3ccc(O)cc3)N2CCNC(=O)c2ccc(C)c(Br)c2)cc1,-74.3%
18,COc1ccc(CCN2CCCC(CN(C)C(=O)c3ccoc3)C2)cc1 (centres unmarked),-72.9%
19,O=C(CSc1nc(=O)n(CCCN2CCOCC2)c2c1CCCC2)Nc1cccc([N+](=O)[O-])c1,-67.7%
20,Cc1ccc(CN2CCN(Cc3cccc(-n4cccn4)c3)CC2CCO)cc1 (centres unmarked),-74.5%

row,SMILES,"hERG current change (%, negative = inhibition) at 10uM"
1,CCCCOC(=O)Cn1c(=N)n(CCN2CCOCC2)c2ccccc21.Cl,-36.3%
2,CCCn1c(NC(=O)C2CCN(C(=O)c3ccccc3C)CC2)nc2ccccc21,-16%
3,O=[N+]([O-])c1nn(-c2ccc3c(c2)OCCO3)n(O)c1=NC1CCN(Cc2ccccc2)CC1,-17.8%
4,CCCC[n+]1c(-c2ccc(Cl)cc2Cl)csc1Nc1ccccc1.[Cl-],-6.7%
5,O=C(CN1C(=O)NC(Cc2c[nH]c3ccccc23)C1=O)Nc1ccc(F)c(F)c1F (centres unmarked),-5.36%
6,NC(=O)C1CCN(CC(O)CSc2ccccc2)CC1 (centres unmarked),-0.00192%
7,Cc1ccc(-c2c(C#N)c(N)nc3c2CCCCC3)o1,-5.84%
8,Cl.Clc1ccc(OCCOCCN2CCc3ccccc3C2)c(Cl)c1,-69.8%
9,Cc1ccc(CNC(=O)C2CCC(=O)N(CCc3ccccc3)C2)s1 (centres unmarked),-25.7%
10,COc1cc(C(=O)Nc2ccc(C(=O)c3cccs3)cc2)cc(OC)c1OC,-10.1%
11,O=C(CSC1=Nc2ccccc2C2=NC(CC(=O)NCc3ccco3)C(=O)N12)NCC1CCCO1 (centres unmarked),7.92%
12,Cc1ccc2c(c1)[C@@H]1CN(C)CC[C@@H]1N2C(=O)Nc1cccc(C(F)(F)F)c1,-38.5%
13,COc1ccc(C(=O)NCCS(=O)(=O)NCCc2ccccc2)cc1,-13.2%
14,Cl.Nc1nonc1C(=O)NCCNCc1c(OCc2ccccc2F)ccc2ccccc12,-11.9%
15,CCOCc1nnc(NC(=O)C2CC(=O)N(CCc3ccc(F)cc3)C2)s1 (centres unmarked),5.97%
16,CCCNC(=O)c1nc2ncc(Br)cn2n1,-31.1%
17,C=CCN(C(=O)CSc1nc2c(sc3ccccc32)c(=O)n1CCN(CC)CC)c1ccccc1,-77.4%
18,CC(CCc1ccccc1)NCC(O)c1cccc([N+](=O)[O-])c1.Cl (centres unmarked),-56.2%
19,Cn1nc(C(=O)N2CCN(S(=O)(=O)c3ccccc3)CC2)c2ccccc2c1=O,-23%

# — PMC4336329 (PLoS ONE, 2015)
